Measured values published in PubChem BioAssay AID602197 (NMMLSC, 2012).
Some of the results follow. A number with no mark means an inactive call. Cut-off read from the data, not from the text of the source: active = response above about 24%; inactive = the rest.

Assay: V-ATPase regulators in yeast, one dose – S. cerevisiae, pH-sensitive GFP, second cherry-pick, confirmation (AID 602197);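 note: plate controls were vehicle wells for no effect and positive control wells for full effect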
Conditions: S. cerevisiae pHLuorin cytosolic pH, V-ATPase proton transport; at 10 µM; stronger effect = higher value

| SMILES | response [%] |
| --- | --- |
| Cc1ccccc1N1C(=O)NC(=O)/C(=C\c2cc(C)n(C)c2C)C1=O | 1.24 |
| CC(=O)Nc1ccc(C(=O)C(Cc2ccccc2)N(C)C)cc1 (configuration not stated) | 2.66 |
